High-throughput results as filed in PubChem BioAssay.
Most compounds without a hit are left out; they make up all but 0.5% or so of the library.
phage Ecoli inh: E. coli growth loss with phage present | growth absorbance | inhibition, % at 11.9 µM | 360,000 compounds, 0.26% hits; in the data active = inhibition above about 11%
Tat transport: blocks Tat-dependent protein export in E. coli; 340,000 compounds, 0.036% hits; E. coli MC4100 TorA-mCherry Tat export, fluorescence; inhibition, % at 10 µM;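 active = mean replicate inhibition at least 50% and at least half of replicates individually reaching 50%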;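 note: exported cargo escapes ClpAP degradation while cytoplasmic cargo is degraded and loses fluorescence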
E coli growth-1: E. coli growth inhibition. OD600 absorbance (no concentration beside the values). 330,000 compounds, 0.21% hits. Escherichia coli growth, OD600, 23 h; stronger effect = lower value;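 active = OD600 absorbance below the run mean of sample wells minus 3.6 SD, in any replicate, cut at about 0.56 in these data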
AddAB inh: less growth of phage-infected E. coli with AddAB; E. coli expressing H. pylori AddAB, absorbance growth; inhibition, % at 11.9 µM; AID 435030; 330,000 compounds, 0.29% hits; in the data active = inhibition above about 12%
E coli growth-2: bacterial growth inhibition, counter-screen for AddAB inhibitors; E. coli V3065 growth, OD600 absorbance, 18 h; inhibition, % at 11.9 µM; 330,000 compounds, 0.27% hits;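 active = inhibition above the campaign's mean inhibition across all tested compounds plus 3 SD, cut at about 9.9% in these data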;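 note: uninfected addAB+ strain grown without phage in ampicillin broth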
Numbers stand for hits; – = inactive; · = no result given.

SMILES	phage Ecoli inh	Tat transport	E coli growth-1	AddAB inh	E coli growth-2
NC(=NO)c1ccccc1N1CCC(Cc2ccccc2)CC1	·	·	–	·	·
Cc1ccc(Nc2cc(C)nn2-c2nc(C)cc(C)n2)cc1	–	–	–	–	–
O=C(NN=Cc1ccccc1)c1cc(=O)[nH]c2ccccc12	·	·	–	·	·
O=[N+]([O-])c1ccc(C=Nc2cccc3ccccc23)s1	·	–	0.51	–	–
CCCCCCCCCCCCCCCC[n+]1cccc2ccccc21	–	–	0.092	–	–
O=[N+]([O-])c1cc(C(F)(F)F)ccc1N1CCN(S(=O)(=O)c2ccc3ccccc3c2)CC1	–	–	0.54	–	–
C/C=C1\NC(=O)[C@H](CC(N)=O)N(C)C(=O)C([C@@H](C)O)NC(=O)C(CCCc2ccc(OC)cc2)NC(=O)[C@H](C(C)C)NC(=O)/C(=C\C)NC(=O)[C@H](O)[C@@H](C[C@@H](O)CCCCCCC)NC(=O)[C@H](C)NC(=O)CN(C)C(=O)[C@H](CCC(N)=O)NC1=O (stereo partly drawn)	–	–	0.52	·	·
O=C1c2cccnc2-c2ncccc21	–	–	–	–	–
COc1ccc2[nH]c(C)c(CCN3C(=O)OC(C)(C)C3(C)O)c2c1 (stereo not drawn)	–	–	0.629	–	–
CCN1/C(=C/c2ccc3cc(C)ccc3[n+]2CC)Sc2ccc3sccc3c21	·	–	0.33	–	–
CCN(CC)c1ccc2cc(-c3nc4ccccc4[nH]3)c(=O)oc2c1	·	–	–	–	–
COc1ccc(C=NN2CCOCC2)cc1O	·	·	0.549	·	·
CC(=O)Nc1cccc(C(=O)/C=C/c2ccc[nH]2)c1	–	–	–	–	11
CC(CO)NC(=O)C(C)C1C[C@]1(C)C(NC(=O)OCc1ccccc1)c1ccccc1 (stereo partly drawn)	·	·	–	·	·
c1ccc(Nc2nc(NCc3ccco3)c3ccccc3n2)cc1	–	–	0.31	–	–
Cc1ccc(S(=O)(=O)NN=Cc2ccc(C)o2)cc1	·	·	–	·	·
CC(=O)c1ccc(NC(=S)Nc2ccc(Br)c(Cl)c2)cc1	–	–	0.51	–	–
CCOC(=O)N/N=C/C(Cl)=C/c1ccccc1	–	–	·	–	13
O=C(Nc1ccccc1)Nc1ncc([N+](=O)[O-])s1	–	–	0.362	·	·
CC1c2cccc(O)c2C(=O)C2C(=O)C3(O)C(=O)C(C(N)=O)C(=O)C(N(C)C)C3C(O)C21 (stereo not drawn)	·	·	0.068	·	·
CC(=NNC(=O)c1ccccn1)c1ccco1	·	·	–	·	·
Cc1noc(NS(=O)(=O)c2ccc(NC(=O)CCn3c(=O)oc4ccccc43)cc2)c1C	–	–	–	–	10.5
COc1ccc2ccccc2c1C=NNc1ccc(Cl)c(C(=O)O)c1	·	·	–	·	·
CCn1cc(C(=O)N2CCN(c3cccc(C)c3C)CC2)c(=O)c2ccc(C)nc21	–	–	0.421	–	–
O=[N+]([O-])c1nn(-c2ccccc2)n(O)c1=NC1CCN(Cc2ccccc2)CC1	–	–	–	–	10.3
SMILES	phage Ecoli inh	Tat transport	E coli growth-1	AddAB inh	E coli growth-2
O=[N+]([O-])c1ccc(N/N=C/c2cccc(O)c2O)c(S(=O)(=O)N2CCOCC2)c1	–	–	·	–	–
COc1cccc(C=Nn2c(C)nc3ccccc3c2=O)c1O	·	·	–	·	·
CNS(=O)(=O)c1cccc(C(=O)OCC(=O)Nc2cc(F)ccc2F)c1	–	–	–	–	11
NC(=O)c1ccc(N=Cc2ccc([N+](=O)[O-])s2)cc1	–	–	0.35	–	–
COc1ccc(C=Nn2cnnc2)cc1COc1ccccn1	·	·	–	·	·
O=[N+]([O-])c1ccc(/C=C/C2=NN(c3ccccc3)C(c3ccco3)C2)o1 (stereo not drawn)	20	–	–	·	·
CS(=O)(=O)c1ccc(C(O)C(CF)NC(=O)C(Cl)Cl)cc1 (stereo not drawn)	·	·	0.06	·	·
Cc1c(Cl)c([N+](=O)[O-])nn1Cc1ccc(C(=O)NN=Cc2cc(Cl)ccc2O)o1	·	·	–	·	·
Cc1nccn1CCc1n[nH]c(=S)n1Cc1ccccc1	–	–	–	–	–
CC1C(NC(=O)C(=NOC(C)(C)C(=O)O)c2csc(N)n2)C(=O)N1S(=O)(=O)O (stereo not drawn)	·	·	0.059	·	·
COC1OC2O[C@@]3(C)CCC4C(C)CCC(C1C)[C@@]24OO3 (stereo partly drawn)	·	·	0.36	·	·
NC(=O)c1cc(C(=O)c2ccc(Cl)cc2Cl)c[nH]1	–	–	0.501	–	–
Cc1cccc(C(=O)NN=Cc2ccoc2)c1	·	·	–	·	·
CC(C)(C)C(=O)Nc1ccc(C(=O)NN=Cc2ccccc2OC(=O)c2ccccc2)cc1	·	·	–	·	·
S=c1[nH]nc(-c2cccs2)n1N=Cc1cn(-c2ccccc2)nc1-c1ccccc1	·	·	–	·	·
C=Cn1cc[n+](CC(=O)c2ccc(-c3ccccc3)cc2)c1	–	–	–	–	13
CNC(=S)NN=C(C)c1ccc(Cl)c(Cl)c1	·	·	–	·	·
O=C1CC(c2ccc(S(=O)(=O)NC3CC3)cc2)CN1 (stereo not drawn)	–	–	–	–	–
CCCCCCCCCCn1c2c(c(=N)c3c1CCC3)CCC2	–	–	0.22	–	–
NCC12CC3CC(C1)CC(c1ccc(Cl)cc1)(C3)C2	–	–	0.505	–	–
Nc1nc(Nc2ccccc2)nc2ccccc12	–	–	0.53	–	–
CCOC(=O)c1c(N=Cc2ccc(C)cc2O)sc2c1CCC2	·	·	–	·	·
COc1ccc(C)cc1NC(=O)CSc1ccc(-c2ccccn2)nn1	–	–	–	–	–
CN1/C(=C/c2cc[n+](C)c3ccccc23)C=Cc2ccccc21	·	–	0.34	·	·
CC(=O)NCc1ccc(C(=O)CCl)s1	–	–	0.49	–	–
SMILES	phage Ecoli inh	Tat transport	E coli growth-1	AddAB inh	E coli growth-2
CCOc1ccc(NS(=O)(=O)c2ccc(C(=O)NNC(=O)c3ccccc3O)cc2)cc1	–	–	0.52	–	–
COC(=O)Cn1cc(C(=O)c2ccco2)c2ccccc21	–	–	–	–	–
COCCn1c(SCC(=O)NCc2ccc3c(c2)OCO3)nnc1C(C)C	–	–	–	–	–
O=[N+]([O-])c1cccc(SSc2cccc([N+](=O)[O-])c2)c1	–	–	0.54	·	·
Cc1ccc2[nH]c3c(NCc4ccccc4)ncnc3c2c1	–	·	0.46	·	·
CC(C)CC(N)c1cn(C(CCCCN)C(=O)N2CCNCC2)nn1 (stereo not drawn)	·	·	–	·	·
Cc1ccc(C=NN2CCN(C3c4ccccc4-c4ccccc43)CC2)o1	·	·	–	·	·
Cc1cc(C)cc(N=Cc2ccc([N+](=O)[O-])s2)c1	–	–	0.54	–	–
O=C(Nc1ccc(Cc2ccncc2)cc1)c1ccc([N+](=O)[O-])o1	–	–	–	–	13
COc1cccc(/C=N/Nc2ccnc(=O)[nH]2)c1O	–	–	·	–	13
Nc1ncnc2c1ncn2C1O[C@H](CO)[C@@H](O)[C@@H]1O (stereo partly drawn)	–	–	·	–	–
FC(F)(F)c1cccc(CNC(=S)Nc2ccccc2)c1	–	–	–	–	–
ClCCCc1cn(CC2CCC(C3CCC(Cn4cc(CCCCl)nn4)O3)O2)nn1 (stereo not drawn)	·	·	–	·	·
Clc1ccc2c(c1)c1cc(Cl)ccc1n2CN1CCOCC1	–	–	0.088	–	–
O=[N+]([O-])c1ccc(-n2cccc2C=NNc2nc(N3CCCCC3)nc(N3CCCCC3)n2)cc1	·	·	–	·	·
CC(=NNC(=O)CNC(=O)/C=C/c1ccccc1)c1ccco1	·	·	–	·	·
CN1CCN(C(=O)C2=C[C@@H](c3ccccc3)C[C@@H](OCc3ccc(CO)cc3)O2)CC1	–	–	·	–	–
